High-throughput results deposited in PubChem by several laboratories.
GalR3 antag – human GalR3 antagonism; HEK293 GalR3-CNG cAMP membrane potential fluorescence; galR3 body fused to GalR1 C-terminus; 360,000 compounds, 0.44% hits; inhibition, % at 3 µM; AID 651719;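 active = inhibition above the screen-wide average plus 3 SD, cut at about 13% in these data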;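 also: forskolin and galanin both at EC90 stimulate the cells; cAMP rise reported by CNG channel membrane potential dye signal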
Target sequence (O60755 1-299 limits assumed): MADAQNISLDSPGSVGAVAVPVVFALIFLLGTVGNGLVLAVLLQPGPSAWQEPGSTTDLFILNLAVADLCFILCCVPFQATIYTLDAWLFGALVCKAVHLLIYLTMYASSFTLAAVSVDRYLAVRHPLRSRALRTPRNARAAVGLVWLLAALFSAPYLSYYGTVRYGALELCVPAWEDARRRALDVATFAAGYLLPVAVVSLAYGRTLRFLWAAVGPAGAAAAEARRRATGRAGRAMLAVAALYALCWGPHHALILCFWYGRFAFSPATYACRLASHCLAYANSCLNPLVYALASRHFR
Jurkat NFkB inh – lowers PMA/ionomycin-induced NF-kB signal in Jurkat cells | PMA/ionomycin-induced NF-kB luciferase reporter, luminescence | 330,000 compounds, 0.53% hits | inhibition, % at 4 µM; in the data active = inhibition above about 50%
697 NFkB inh – inhibitors of the PMA/ionomycin-induced NF-kB reporter in 697 B cells. 330,000 compounds, 0.33% hits. 697 B-cell NF-kB luciferase reporter, 16 h. inhibition, % at 4 µM; in the data active = inhibition above about 35%
COUP-TFII inh – blocks human COUP-TFII nuclear receptor. P24468. HEK293T NGFI-A luciferase reporter, luminescence. inhibition, % at 8.6 µM. 370,000 compounds, 0.7% hits;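 active = inhibition above a per-plate cutoff, mean inhibition of test wells between control levels plus 3 SD, cut at about 38% in these data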;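 also: cells cotransfected with COUP-TFII expression vector driving the NGFI-A reporter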
Gli-Sufu block – Gli-Sufu pathway antagonism | Sufu-KO-LIGHT fibroblasts, Gli luciferase reporter luminescence | inhibition, % at 5 µM | 340,000 compounds, 0.74% hits;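 active = inhibition above about 55%, limit read from the data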
Numbers stand for hits; 0 = inactive; - = no result given. Most compounds without a hit are left out; they make up all but 2% or so of the library.

SMILES	GalR3 antag	Jurkat NFkB inh	697 NFkB inh	COUP-TFII inh	Gli-Sufu block
CN1/C(=C/c2cc[n+](C)c3ccccc23)C=Cc2ccccc21	-	-	-	-	89.0
COc1cc(CNc2ncnc3c2[nH]c2ccc(C)cc23)cc(OC)c1	0	0	0	0	0
O=C(NCc1ccc(C(=O)N2CCCN(Cc3ccccc3)CC2)cc1)c1cccc(Br)c1	-	-	-	0	-
CN1/C(=C/C(=O)CSc2ccccc2C(=O)O)C(C)(C)c2ccccc21	0	0	0	0	0
CCN1C/C(=C/c2cccc([N+](=O)[O-])c2)C(=O)/C(=C/c2cccc([N+](=O)[O-])c2)C1	0	-	-	0	58.3
C[C@H]1[C@@H](c2ccccc2)OC(O)([C@H](Cc2ccccc2)NC(=O)OC(C)(C)C)CN1C (stereo not given in full)	-	-	-	0	-
CC1CCC(C(C)C)C(OC(=O)C[n+]2cc(-c3ccc(Cl)cc3)n3c2CCCCC3)C1 (stereo not given)	0	0	0	0	65.0
CCC(=O)Nc1ccc2c(c1)C(=O)N(C)[C@@H]1CC[C@@H](CC(=O)NCCN3CCCCC3)O[C@H]1CO2	-	-	-	0	-
O=C1OCC2=C1C(c1ccc(F)cc1)c1cc3c(cc1N2)OCCO3 (stereo not given)	0	-	-	0	57.0
CC1=[N+](C)c2ccc3ccccc3c2C1(C)C	0	0	0	0	69.9
C/C(=N\NC(=O)c1nnn(-c2nonc2N)c1-c1ccccc1)c1ccccc1O	0	0	0	0	68.1
O=C1C[C@@H](c2ccccc2)N=C2N(Cc3ccc4c(c3)OCO4)C/C(=C/c3ccccc3)N12	-	-	-	0	-
COc1cc(/C=C2/CCc3ccccc3C2=O)cc(OC)c1OC	0	0	0	0	-
C#CCNC(=O)C[C@H]1C[C@@]2(C(=O)OC)C(=C[C@H](COCc3ccccc3)O[C@@H]2C)N(Cc2ccco2)C1=O	-	-	-	0	-
CCCCCCCCNc1ncnc2[nH]ncc12	0	-	-	38.5	0
O=C1Cc2c([nH]c3ccc([N+](=O)[O-])cc23)-c2ccccc2N1	0	-	-	37.5	0
COc1ccc2nc(NN=C(C)c3ccccn3)cc(C)c2c1	0	-	-	0	78.6
Cc1ccccc1N=Nc1ccc(O)c2ncccc12	0	-	-	0	0
Cc1occc1-c1nnc(SCC(=O)Nc2ccc3ncccc3c2)n1-c1ccccc1	-	-	-	0	-
CC(=NNc1nc2ccccc2o1)c1cc2ccccc2cn1	0	-	-	0	91.6
CCCS(=O)(=O)Nc1ccc(Nc2c3ccccc3nc3ccccc23)c(OC)c1	0	-	-	0	79.1
CN1c2ccccc2N(C)C1(C)c1ccccc1	0	-	-	0	60.7
Cc1oc(-c2ccc(Cl)cc2)nc1CN1CCC(C(=O)N2CCN(Cc3ccccc3)CC2)CC1	0	0	0	39.0	0
O=[N+]([O-])c1ccc(C[n+]2cc(-c3ccccc3)n3c2CCCCC3)cc1	0	0	0	0	0
CCCCc1nnc(NC(=O)c2oc3ccc(OC)cc3c2C)s1	0	0	0	0	0
SMILES	GalR3 antag	Jurkat NFkB inh	697 NFkB inh	COUP-TFII inh	Gli-Sufu block
O=c1cnnc(N/N=C/c2ccccn2)[nH]1	0	0	0	0	74.4
Cc1ccc(-c2nc(C3CCCN(S(=O)(=O)c4ccc(C)c(C)c4)C3)no2)cc1 (stereo not given)	-	-	-	0	-
CCCCCc1ccc(OCCOCCn2c[n+](C)c3ccccc32)c(CCCCC)c1	-	-	-	-	87.3
Cc1oc(-c2cccc(Cl)c2)nc1CSc1nc2c(c(=O)[nH]1)CCC2	-	0	0	-	0
CCOC(=O)c1[nH]cnc1N=Nc1c(O)ccc2ccccc12	0	-	-	0	57.3
CCOC(=O)N1CCN(C(=O)C[C@H]2C[C@@]3(C(=O)OC)C(=C[C@H](COCc4ccccc4)O[C@@H]3C)N(Cc3cccc4ccccc34)C2=O)CC1	-	-	-	0	-
CCN(CC)CCNc1ccc(CO)c2sc3ccccc3c(=O)c12	-	0	0	0	0
COC(=O)c1ccc2c(c1)C(C)(C)C(/C=C/c1ccc(O)cc1)=[N+]2C	0	0	0	0	66.0
C/C(=N\NC(=O)c1nnn(-c2nonc2N)c1CN(C)c1ccccc1)c1ccccn1	-	-	-	-	77.8
Cc1ccc2c(c1C)-c1c(ccc(C)c1C)C(=O)C2=O	0	-	-	0	64.1
COc1ccc(C(=O)c2c(C(F)(F)F)oc3c2C(=O)c2ccccc2C3=O)cc1OC	0	0	0	43.1	0
O=C(NC(CSCc1ccccc1)C(=O)N/N=C/c1ccc(O)cc1O)c1ccc([N+](=O)[O-])cc1 (stereo not given)	0	0	0	0	75.9
COc1ccccc1N(Cc1ccccc1)S(=O)(=O)c1cccc(C(=O)Nc2ncccc2C)c1	0	0	0	0	0
C(=N\Nc1nc(N2CCOCC2)nc(N2CCOCC2)n1)/c1cccnc1	0	0	0	0	0
C=C(NC(=O)C(=C)NC(=O)c1csc(C2=NC3c4csc(n4)C4NC(=O)c5csc(n5)C(C(C)(O)C(C)O)NC(=O)C5CSC(=N5)/C(=C/C)NC(=O)C(C(C)O)NC(=O)c5csc(n5)C3(CC2)NC(=O)C(C)NC(=O)C(=C)NC(=O)C(=C)NC(=O)C(C(C)C)NC2C=Cc3c(C(C)O)cc(nc3C2O)C(=O)OC4C)n1)C(N)=O (stereo not given)	0	-	-	41.9	65.7
COc1cccc(/C=C/c2ccc3cccc(O)c3n2)c1	0	0	0	0	0
COc1cc(C=NO)nc(-c2ccccn2)c1	0	-	-	0	86.7
Cc1nn(-c2ccccc2)c(C)c1/C=N/NC(=O)c1[nH][nH]c(=O)c1C	-	-	-	0	-
COc1ccc(-c2n(CC(=O)OC3CC(C)CCC3C(C)C)c3ccccc3[n+]2C)cc1 (stereo not given)	0	-	-	0	86.4
CN(C)c1ccccc1C(=O)c1ccccc1N(C)C	0	0	0	0	0
C/C(Cl)=C\Cn1c(NCCc2ccccc2)nc2c1c(=O)n(C)c(=O)n2C	0	0	0	0	82.1
COc1cc(CN2CC(=O)N(c3ccccc3Cl)C2=S)cc(OC)c1OC	0	0	0	0	62.0
